Measurements as given in PubChem BioAssay AID1159580 (chemical genetic matrix, 2015).
Where “and” joins values, the source holds several entries; their conditions need not be identical. Identical values can stand only once. The whole screen tested about 5,500 compounds, of which about 2,000 (36%) were called active. About 18% were inconclusive and are not listed. Cut-off read from the data, not from the text of the source: active = normalized growth mostly below about 0.91 (no sharp cut-off); inconclusive = no clear call, values can overlap the other calls; inactive = mostly above about 0.92. Some of the results follow.

Assay: chemical genetic growth profiling, strain panel (AID 1159580);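 note: tested at 20 µM; growth read once vehicle control cultures reached saturation at 30 °C; 1 = growth at the plate median or of vehicle wells; lower values mean less growth of the strain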
Conditions: S. cerevisiae deletion strains, growth OD

Measured: normalized growth

C[C@@H]1CCC2[C@](C)(CO)[C@@H](O)CC[C@]2(C)[C@@]12CC[C@@](CO)(CCO)O2 (stereo partly specified)
inactive: locus YAL021C, strain ccr4, active compounds read low 0.991 | locus YAL026C, strain drs2, active compounds read low 0.985 | locus YAL030W, strain snc1, active compounds read low 0.987 | locus YBL061C, strain skt5, active compounds read low 0.967 | locus YBR009C, strain hhf1, active compounds read low 0.977 | locus YBR021W, strain FUR4, active compounds read low 0.998 | locus YBR023C, strain chs3, active compounds read low 0.983 | locus YBR171W, strain sec66, active compounds read low 0.965 | locus YBR229C, strain ROT2, active compounds read low 0.997 | locus YBR231C, strain swc5, active compounds read low 0.997 | locus YBR279W, strain paf1, active compounds read low 0.991 | locus YCL011C, strain gbp2, active compounds read low 0.994 | locus YCL016C, strain dcc1, active compounds read low 0.989 | locus YCL029C, strain bik1, active compounds read low 0.986 | locus YCL061C, strain MRC1, active compounds read low 0.975 | locus YCL069W, strain vba3, active compounds read low 0.979 | locus YCR088W, strain abp1, active compounds read low 0.979 | locus YDL005C, strain med2, active compounds read low 0.972 | locus YDL035C, strain GPR1, active compounds read low 1.02 | locus YDL040C, strain nat1, active compounds read low 0.972 | locus YDL074C, strain BRE1, active compounds read low 1 | locus YDL101C, strain DUN1, active compounds read low 1 | locus YDL134C, strain PPH21, active compounds read low 1.04 | locus YDL185W, strain tfp1, active compounds read low 0.987 | locus YDL192W, strain arf1, active compounds read low 0.994 | locus YDR001C, strain nth1, active compounds read low 0.986 | locus YDR069C, strain doa4, active compounds read low 0.963 | locus YDR101C, strain arx1, active compounds read low 0.995 | locus YDR137W, strain rgp1, active compounds read low 1.01 | locus YDR159W, strain sac3, active compounds read low 0.933 | locus YDR162C, strain NBP2, active compounds read low 1.06 | locus YDR195W, strain ref2 0.959 | locus YDR297W, strain sur2, active compounds read low 0.996 | locus YDR318W, strain mcm21, active compounds read low 0.994 | locus YDR334W, strain swr1, active compounds read low 0.976 | locus YDR335W, strain msn5, active compounds read low 0.978 | locus YDR388W, active compounds read low 0.974 | locus YDR392W, strain spt3, active compounds read low 0.975 | locus YDR502C, strain sam2, active compounds read low 1.01 | locus YEL003W, strain gim4, active compounds read low 0.974 | locus YEL037C, strain rad23, active compounds read low 0.968 | locus YEL061C, strain CIN8 (second series), active compounds read low 0.98 | locus YEL061C, strain CIN8, active compounds read low 1.01 | locus YER015W, strain faa2, active compounds read low 0.99 | locus YER016W, strain bim1, active compounds read low 0.981 | locus YER110C, active compounds read low 0.983 | locus YER111C, strain swi4, active compounds read low 0.959 | locus YER155C, strain BEM2 (second series), active compounds read low 0.958 | locus YER155C, strain BEM2, active compounds read low 0.993 | locus YER167W, strain BCK2, active compounds read low 1 | locus YFR010W, strain ubp6, active compounds read low 0.957 | locus YGL078C, strain dbp3, active compounds read low 0.985 | locus YGL086W, strain mad1, active compounds read low 1.03 | locus YGL167C, strain pmr1, active compounds read low 0.976 | locus YGL173C, strain kem1, active compounds read low 0.979 | locus YGL227W, strain vid30, active compounds read low 0.978 | locus YGL240W, strain doc1, active compounds read low 0.966 | locus YGL248W, strain PDE1, active compounds read low 1 | locus YGL253W, strain hxk2, active compounds read low 0.944 | locus YGR078C, strain PAC10, active compounds read low 1.03 | locus YGR135W, strain pre9, active compounds read low 0.983 | locus YGR229C, strain SMI1, active compounds read low 1.04 | locus YGR252W, strain gcn5, active compounds read low 1.02 | locus YHR013C, strain ard1, active compounds read low 0.959 | locus YHR027C, strain rpn1, active compounds read low 0.983 | locus YHR030C, strain SLT2, active compounds read low 1 and 0.991 | locus YHR079C, strain IRE1 (second series), active compounds read low 0.981 | locus YHR079C, strain IRE1, active compounds read low 0.99 | locus YHR094C, strain hxt1, active compounds read low 0.982 | locus YHR129C, strain ARP1, active compounds read low 1 | locus YHR142W, strain chs7, active compounds read low 0.977 | locus YHR200W, strain rpn10, active compounds read low 0.985 | locus YIL066C, strain RNR3, active compounds read low 1.02 | locus YIL073C, strain SPO22, active compounds read low 0.979 | locus YIL125W, strain kgd1, active compounds read low 0.975 | locus YIR030C, strain dcg1, active compounds read low 0.991 | locus YJL092W, strain hpr5, active compounds read low 0.977 | locus YJL095W, strain BCK1 (second series), active compounds read low 0.983 | locus YJL095W, strain BCK1, active compounds read low 1.04 and 0.955 | locus YJL115W, strain asf1, active compounds read low 0.986 | locus YJL129C, strain trk1, active compounds read low 0.966 | locus YJL134W, strain LCB3, active compounds read low 0.991 | locus YJL154C, strain vps35, active compounds read low 0.982 | locus YJL164C, strain tpk1, active compounds read low 1 | locus YJL166W, strain qcr8, active compounds read low 0.98 | locus YJL168C, strain set2, active compounds read low 0.989 | locus YJL187C, strain SWE1 (second series), active compounds read low 1 | locus YJL187C, strain SWE1, active compounds read low 0.981 | locus YJR043C, strain POL32, active compounds read low 1.04 | locus YJR066W, strain TOR1, active compounds read low 0.976 | locus YJR075W, strain HOC1, active compounds read low 1.04 | locus YKL009W, strain mrt4, active compounds read low 0.976 | locus YKL068W, active compounds read low 0.986 | locus YKL085W, strain MDH1 (second series), active compounds read low 0.99 | locus YKL085W, strain MDH1, active compounds read low 0.99 | locus YKL160W, strain elf1, active compounds read low 0.988 | locus YKR001C, strain vps1, active compounds read low 1.01 | locus YKR026C, strain gcn3, active compounds read low 0.978 | locus YKR091W, strain srl3, active compounds read low 0.988 | locus YLL001W, strain dnm1, active compounds read low 0.991 | locus YLL026W, active compounds read low 0.982 | locus YLL041C, strain sdh2, active compounds read low 0.977 | locus YLR027C, strain aat2, active compounds read low 0.98 | locus YLR039C, strain RIC1, active compounds read low 1.09 | locus YLR058C, strain SHM2, active compounds read low 1 | locus YLR102C, strain apc9, active compounds read low 0.977 | locus YLR113W, strain HOG1, active compounds read low 0.991 | locus YLR221C, strain rsa3, active compounds read low 0.953 | locus YLR258W, strain gsy2, active compounds read low 0.969 | locus YLR262C, strain YPT6 (second series), active compounds read low 1.01 | locus YLR262C, strain YPT6, active compounds read low 1.09 | locus YLR268W, strain sec22, active compounds read low 0.996 | locus YLR320W, strain mms22, active compounds read low 0.971 | locus YLR330W, strain CHS5, active compounds read low 0.995 | locus YLR342W, strain FKS1 (second series), active compounds read low 0.995 | locus YLR342W, strain FKS1, active compounds read low 0.969 | locus YLR357W, strain rsc2, active compounds read low 0.95 | locus YLR370C, strain arc18, active compounds read low 0.977 | locus YLR371W, strain rom2, active compounds read low 0.982 | locus YLR384C, strain iki3, active compounds read low 0.974 | locus YLR418C, strain cdc73, active compounds read low 1.03 | locus YML016C, strain PPZ1, active compounds read low 0.997 | locus YML032C, strain rad52, active compounds read low 0.97 | locus YML120C, strain ndi1, active compounds read low 0.992 | locus YML124C, strain tub3, active compounds read low 0.993 | locus YMR058W, strain fet3, active compounds read low 0.973 | locus YMR078C, strain ctf18, active compounds read low 1 | locus YMR125W, strain sto1, active compounds read low 0.982 | locus YMR129W, active compounds read low 0.986 | locus YMR205C, strain PFK2, active compounds read low 1.01 | locus YMR223W, strain ubp8, active compounds read low 1 | locus YMR231W, strain pep5, active compounds read low 0.951 | locus YMR307W, strain GAS1, active compounds read low 1.15 | locus YNL067W, strain RPL9B, active compounds read low 1.03 | locus YNL071W, strain lat1, active compounds read low 0.989 | locus YNL153C, strain GIM3, active compounds read low 1.04 | locus YNL183C, strain NPR1, active compounds read low 0.977 | locus YNL209W, strain ssb2, active compounds read low 0.992 | locus YNL233W, strain BNI4, active compounds read low 1.02 | locus YNL248C, strain rpa49, active compounds read low 0.976 | locus YNL250W, strain rad50, active compounds read low 0.985 | locus YNL271C, strain bni1, active compounds read low 1.01 | locus YNL298W, strain CLA4, active compounds read low 0.968 | locus YNL307C, strain MCK1, active compounds read low 0.982 | locus YNL322C, strain KRE1 (second series), active compounds read low 1 | locus YNL322C, strain KRE1, active compounds read low 1.01 | locus YNR049C, strain mso1, active compounds read low 0.971 | locus YNR052C, strain pop2, active compounds read low 0.983 | locus YOL012C, strain htz1 1.2 | locus YOL147C, strain pex11, active compounds read low 0.989 | locus YOR001W, strain rrp6, active compounds read low 0.956 | locus YOR061W, strain CKA2, active compounds read low 1 | locus YOR069W, strain VPS5, active compounds read low 0.991 | locus YOR070C, strain gyp1, active compounds read low 0.973 | locus YOR080W, strain dia2, active compounds read low 0.972 | locus YOR083W, strain WHI5, active compounds read low 1 | locus YOR106W, strain vam3, active compounds read low 1.03 | locus YOR136W, strain idh2, active compounds read low 0.984 | locus YOR144C, strain elg1, active compounds read low 0.999 | locus YOR184W, strain ser1, active compounds read low 1.02 | locus YOR231W, strain MKK1, active compounds read low 1 | locus YOR265W, strain rbl2, active compounds read low 0.996 | locus YOR270C, strain vph1, active compounds read low 0.971 | locus YOR290C, strain snf2, active compounds read low 0.967 | locus YOR316C, strain cot1, active compounds read low 0.975 | locus YPL051W, strain arl3, active compounds read low 0.965 | locus YPL078C, strain atp4, active compounds read low 0.995 | locus YPL106C, strain sse1, active compounds read low 0.987 | locus YPL240C, strain hsp82, active compounds read low 0.981 | locus YPL241C, strain CIN2, active compounds read low 1.01 | locus YPL256C, strain CLN2, active compounds read low 0.996 | locus YPR119W, strain clb2, active compounds read low 0.997 | locus YPR141C, strain kar3, active compounds read low 0.984 | locus YPR163C, strain tif3, active compounds read low 0.983 | locus YPR167C, strain met16, active compounds read low 1.01 | strain wtn01, active compounds read low 0.98
